Measurements from PubChem BioAssay (EPA / NIEHS).
“And” between values parts separate entries of the source, which are not always exact repeats. Identical values can stand only once. Records with an inconclusive call do not appear. Some structures have more than one record in an assay (separate samples or runs), and their calls can disagree. The source made the active and inactive calls. How the source made its calls, unless noted: active means hit-call score of the fitted dose curve at least 0.9, where 1 is the maximum; inactive means score below 0.9.

Tests used:
[1] = BSK_4H_Eotaxin3: BioMAP Diversity Plus: 4H Assay for Eotaxin 3 Biomarker Activity (AID 2283000); conditions: primary human endothelial cells (HUVEC); actives raise or lower the signal
Procedure, shortened: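 Chemicals were added to human umbilical vein endothelium cultures, and Eotaxin-3 was quantified by ELISA at 24 h. Values were derived by bidirectional fitting with DMSO serving as negative control and activity baseline.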

[2] = target: human Peroxisome Proliferator-activated Receptor delta (PPARd), PPARD (gene 5467) (UniProt Q03181); assay: ATG_PPARd_TRANS: Attagene TRANS-FACTORIAL HepG2 Assay for human Peroxisome Proliferator-activated Receptor delta (PPARd) (AID 2283002; active means hit-call score of the fitted dose curve at least 0.9, where 1 is the maximum)
Procedure, shortened: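 HepG2 cells transiently transfected with multiplexed GAL4-UAS reporter units and exogenous chimeric NR-Gal4 proteins; 24 h compound exposure. Reporter mRNA measured by RT-PCR, 6-FAM labelling, HpaI digestion and capillary electrophoresis; gain of signal versus DMSO.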

[3] = read-out: Intercellular Adhesion Molecule 1 (ICAM1), ICAM1 (gene 3383); assay: BSK_3C_ICAM1: BioMAP Diversity Plus: 3C Assay for Intercellular Adhesion Molecule 1 (ICAM1) Biomarker Activity (AID 2283003); conditions: primary human endothelial cells (HUVEC); actives raise or lower the signal
Procedure, shortened: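 Human vascular endothelial primary cells, 3C conditions, 24 h treatment. ICAM-1 by ELISA.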

[4] = target: human Retinoic Acid Receptor beta (RARb), RARB (gene 5915) (UniProt P10826); assay: ATG_RARb_TRANS: Attagene TRANS-FACTORIAL HepG2 Assay for human Retinoic Acid Receptor beta (AID 2283004; active means hit-call score of the fitted dose curve at least 0.9, where 1 is the maximum)
Procedure, shortened: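 Transient transfection of HepG2 with multiple reporter units → chemical dosing, 24 h → total RNA isolation → RT with oligo(dT) → reporter-specific PCR, 6-FAM primer extension, HpaI digest → capillary electrophoresis. Positive direction vs DMSO control.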

[5] = BSK_3C_Proliferation: Cell Proliferation Assessment in the BioMAP Diversity Plus: 3C Assay (AID 2283006); conditions: primary human endothelial cells (HUVEC);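 on AC50: potency may reflect either rise or fall in cell number versus DMSO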
Procedure, shortened: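 Proliferation of human vascular endothelial primary cells after 48 h dosing, quantified as SRB-stained protein at 560 nm relative to DMSO.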

[6] = target: Nuclear receptor subfamily 1 group I member 2 (Homo sapiens) (UniProt O75469); assay: ATG_PXR_TRANS: Attagene TRANS-FACTORIAL HepG2 Assay for human Pregnane X Receptor (PXR) (AID 2283008; active means hit-call score of the fitted dose curve at least 0.9, where 1 is the maximum)
Procedure, shortened: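 HepG2 cells transiently transfected with GAL4-UAS reporter units and PXR-Gal4 chimera, exposed 24 h. Reporter mRNA quantified by RT-PCR, fluorescent labelling, HpaI digestion and capillary electrophoresis; gain of signal vs DMSO.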

[7] = target: human Retinoic Acid Receptor gamma (RARg), RARG (gene 5916) (UniProt P13631); assay: ATG_RARg_TRANS: Attagene TRANS-FACTORIAL HepG2 Assay for human Retinoic Acid Receptor gamma (RARg) (AID 2283009; active means hit-call score of the fitted dose curve at least 0.9, where 1 is the maximum)
Procedure, shortened: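 HepG2, RARg-GAL4 TRANS system, 24 h exposure; reporter mRNA by RT-PCR + CE fluorescence; increase over DMSO.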

[8] = target: human Retinoid X Receptor beta (RXRb), RXRB (gene 6257) (UniProt P28702); assay: ATG_RXRb_TRANS: Attagene TRANS-FACTORIAL HepG2 Assay for human Retinoid X Receptor beta (RXRb) (AID 2283013; active means hit-call score of the fitted dose curve at least 0.9, where 1 is the maximum)
Procedure, shortened: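 Multiplexed TRANS reporter assay in HepG2; 24 h dosing; reporter mRNA by RT-PCR/CE fluorescence; gain-of-signal relative to DMSO.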

[9] = target: human Thyroid Receptor alpha (THRa1), THRA (gene 7067) (UniProt P10827); assay: ATG_THRa1_TRANS: Attagene TRANS-FACTORIAL HepG2 Assay for human Thyroid Receptor alpha (THRa1) (AID 2283014; active means hit-call score of the fitted dose curve at least 0.9, where 1 is the maximum)
Procedure, shortened: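 Reporter transcript induction, read by capillary electrophoresis of 6-FAM-labelled RT-PCR products, reflects activity of a transfected THRa1-Gal4 fusion in HepG2 liver cells. Cells were dosed for 24 h; activity was fitted in the positive direction against DMSO.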

[10] = read-out: E-selectin (Homo sapiens) (UniProt P16581); assay: BSK_3C_Eselectin: BioMAP Diversity Plus: 3C Assay for Eselectin Biomarker Activity (AID 2283015); conditions: primary human endothelial cells (HUVEC); actives raise or lower the signal
Procedure, shortened: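 ELISA read-out of E-selectin on endothelial monolayers after 24 h chemical treatment. Human umbilical vein primary cells served as the system, with DMSO defining baseline activity for bidirectional fitting.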

[11] = read-out: Interleukin-1 alpha (IL1a), IL1A (gene 3552); assay: BSK_BE3C_IL1a: BioMAP Diversity Plus: BE3C Assay for Interleukin-1 alpha (IL1a) Biomarker Activity (AID 2283016); conditions: primary human bronchial epithelial cells; actives raise or lower the signal
Procedure, shortened: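 Cultures of primary human bronchial epithelial cells receive test chemical. After 24 h, IL-1a is quantified by ELISA, while parallel wells are fixed in TCA and SRB-stained for total protein. Changes in either direction are fitted relative to DMSO.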

[12] = read-out: Monocyte Chemoattractant Protein-1 (MCP1), CCL2 (gene 6347); assay: BSK_3C_MCP1: BioMAP Diversity Plus: 3C Assay for Monocyte Chemoattractant Protein-1 (MCP1) Biomarker Activity (AID 2283017); conditions: primary human endothelial cells (HUVEC); actives raise or lower the signal
Procedure, shortened: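 ELISA read-out of MCP-1 from human umbilical vein endothelial cell cultures harvested 24 h post-dosing. Gain or loss of signal was fitted relative to DMSO.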

[13] = read-out: Monocyte Chemoattractant Protein-1 (MCP1), CCL2 (gene 6347); assay: BSK_4H_MCP1: BioMAP Diversity Plus: 4H Assay for Monocyte Chemoattractant Protein-1 (MCP1) Biomarker Activity (AID 2283018); conditions: primary human endothelial cells (HUVEC); actives raise or lower the signal
Procedure, shortened: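 Readout: MCP-1 ELISA on compound-treated HUVEC, sampled 24 h post-dosing. Baseline and negative control DMSO; bidirectional fit. Overt toxicity checked alongside by sulforhodamine B protein staining at time of biomarker measurement.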

[14] = read-out: Human Leukocyte Antigen - DR isotype (HLADR), HLA-DRA (gene 3122); assay: BSK_3C_HLADR: BioMAP Diversity Plus: 3C Assay for Human Leukocyte Antigen - DR isotype (HLADR) Biomarker Activity (AID 2283019); conditions: primary human endothelial cells (HUVEC); actives raise or lower the signal
Procedure, shortened: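 ELISA readout of surface HLA-DR on human umbilical vein endothelium, taken 24 h after chemical treatment. Gain- and loss-of-signal were both fitted relative to DMSO.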

[15] = read-out: Interleukin-8 (IL8), CXCL8 (gene 3576); assay: BSK_3C_IL8: BioMAP Diversity Plus: 3C Assay for Interleukin-8 (IL8) Biomarker Activity (AID 2283020); conditions: primary human endothelial cells (HUVEC); actives raise or lower the signal
Procedure, shortened: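 Human vascular endothelial cells (umbilical vein) in the 3C system; IL-8 level detected by ELISA at 24 h post-dose, with DMSO as baseline.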

[16] = target: human Peroxisome Proliferator-activated Receptor alpha (PPARa), PPARA (gene 5465) (UniProt Q07869); assay: ATG_PPARa_TRANS: Attagene TRANS-FACTORIAL HepG2 Assay for human Peroxisome Proliferator-activated Receptor alpha (PPARa) (AID 2283001; active means hit-call score of the fitted dose curve at least 0.9, where 1 is the maximum;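 on AC50: potency for gain of reporter signal over DMSO so agonist or activator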)
Procedure, shortened: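 HepG2 cells transiently transfected with multiplexed GAL4-UAS reporter units and chimeric NR-Gal4 constructs were dosed for 24 h. Reporter mRNA was measured by RT-PCR with fluorescent labelling and capillary electrophoresis; gain of signal fitted against DMSO.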

[17] = target: Peroxisome proliferator-activated receptor gamma (Homo sapiens) (UniProt P37231); assay: ATG_PPARg_TRANS: Attagene TRANS-FACTORIAL HepG2 Assay for human Peroxisome Proliferator-activated Receptor-gamma (PPARg) (AID 2283007; active means hit-call score of the fitted dose curve at least 0.9, where 1 is the maximum)
Procedure, shortened: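 HepG2 cells are transiently transfected with GAL4-UAS reporter units driven by chimeric NR-Gal4 fusions and dosed for 24 h. Reporter mRNA is quantified by RT-PCR, 6-FAM labelling, HpaI digestion and capillary electrophoresis. Induction is scored against DMSO.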

[18] = target: human RAR-related Orphan Receptor beta (RORb), RORB (gene 6096) (UniProt Q92753); assay: ATG_RORb_TRANS: Attagene TRANS-FACTORIAL HepG2 Assay for human RAR-related Orphan Receptor beta (RORb) (AID 2283010; active means hit-call score of the fitted dose curve at least 0.9, where 1 is the maximum)
Procedure, shortened: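 In this TRANS-format test, human HepG2 cells express chimeric NR-Gal4 fusion proteins driving GAL4-UAS reporters. After 24 h dosing, reporter transcripts are measured by fluorescent RT-PCR/capillary electrophoresis, with DMSO as negative control.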

[19] = target: human RAR-related Orphan Receptor gamma (RORg), RORC (gene 6097) (UniProt P51449); assay: ATG_RORg_TRANS: Attagene TRANS-FACTORIAL HepG2 Assay for human RAR-related Orphan Receptor gamma (RORg) (AID 2283011; active means hit-call score of the fitted dose curve at least 0.9, where 1 is the maximum)
Procedure, shortened: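 First, HepG2 liver cells were transfected with GAL4-UAS-driven reporter constructs and the RORg-Gal4 fusion. Next, they were treated with chemical for 24 h. Finally, reporter mRNA was quantified by RT-PCR and capillary electrophoresis, with upward activity fitted against DMSO.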

[20] = target: Retinoic acid receptor RXR-alpha (Homo sapiens) (UniProt P19793); assay: ATG_RXRa_TRANS: Attagene TRANS-FACTORIAL HepG2 Assay for human Retinoid X Receptor alpha (RXRa) (AID 2283012; active means hit-call score of the fitted dose curve at least 0.9, where 1 is the maximum)
Procedure, shortened: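 Cells (HepG2) carried transiently transfected GAL4-responsive reporter units. Following a 24 h chemical incubation, reporter mRNA induction was read via RT-PCR fragment analysis; DMSO served as negative control and baseline.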

Measured: AC50

Retinoic acid receptor RXR-alpha (Homo sapiens), sequence (P19793 whole entry, looked up, the tested form may be a part): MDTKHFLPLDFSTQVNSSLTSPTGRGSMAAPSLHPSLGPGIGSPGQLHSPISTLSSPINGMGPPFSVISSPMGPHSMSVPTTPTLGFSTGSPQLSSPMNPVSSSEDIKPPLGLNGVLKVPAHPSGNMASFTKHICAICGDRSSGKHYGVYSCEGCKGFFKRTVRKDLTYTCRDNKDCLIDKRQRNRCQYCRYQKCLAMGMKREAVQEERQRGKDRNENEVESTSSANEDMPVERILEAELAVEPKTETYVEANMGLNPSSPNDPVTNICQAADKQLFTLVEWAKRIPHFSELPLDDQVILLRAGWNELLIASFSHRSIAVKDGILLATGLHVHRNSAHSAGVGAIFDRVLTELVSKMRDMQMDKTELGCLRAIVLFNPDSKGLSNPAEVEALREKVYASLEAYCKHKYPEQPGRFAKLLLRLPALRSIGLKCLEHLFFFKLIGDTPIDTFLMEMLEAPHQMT
human Retinoic Acid Receptor gamma (RARg), RARG (gene 5916), sequence (P13631 whole entry, looked up, the tested form may be a part): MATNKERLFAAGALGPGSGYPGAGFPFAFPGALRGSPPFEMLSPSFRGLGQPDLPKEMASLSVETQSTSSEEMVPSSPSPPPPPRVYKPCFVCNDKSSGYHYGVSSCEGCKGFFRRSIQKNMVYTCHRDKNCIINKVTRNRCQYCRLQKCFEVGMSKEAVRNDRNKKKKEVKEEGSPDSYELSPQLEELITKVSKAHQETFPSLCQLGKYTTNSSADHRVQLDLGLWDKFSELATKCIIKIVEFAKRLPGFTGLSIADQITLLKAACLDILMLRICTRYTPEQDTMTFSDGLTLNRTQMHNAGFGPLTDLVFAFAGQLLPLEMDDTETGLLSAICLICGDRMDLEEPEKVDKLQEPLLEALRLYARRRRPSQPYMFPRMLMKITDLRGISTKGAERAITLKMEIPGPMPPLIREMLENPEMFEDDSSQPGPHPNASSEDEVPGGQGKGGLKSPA
human Peroxisome Proliferator-activated Receptor delta (PPARd), PPARD (gene 5467), sequence (Q03181 whole entry, looked up, the tested form may be a part): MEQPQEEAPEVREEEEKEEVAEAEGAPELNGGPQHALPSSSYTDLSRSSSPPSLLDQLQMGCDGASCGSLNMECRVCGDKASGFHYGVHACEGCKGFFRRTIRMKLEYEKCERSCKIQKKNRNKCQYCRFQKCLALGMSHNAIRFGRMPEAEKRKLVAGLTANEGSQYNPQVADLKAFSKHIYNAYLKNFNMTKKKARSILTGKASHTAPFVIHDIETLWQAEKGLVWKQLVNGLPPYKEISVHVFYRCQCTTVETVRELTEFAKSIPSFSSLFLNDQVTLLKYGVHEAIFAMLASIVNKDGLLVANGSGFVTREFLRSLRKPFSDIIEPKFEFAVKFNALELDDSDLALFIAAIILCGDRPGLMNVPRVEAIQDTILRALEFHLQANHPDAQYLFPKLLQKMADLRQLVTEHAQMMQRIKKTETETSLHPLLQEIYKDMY
E-selectin (Homo sapiens), sequence (P16581 whole entry, looked up): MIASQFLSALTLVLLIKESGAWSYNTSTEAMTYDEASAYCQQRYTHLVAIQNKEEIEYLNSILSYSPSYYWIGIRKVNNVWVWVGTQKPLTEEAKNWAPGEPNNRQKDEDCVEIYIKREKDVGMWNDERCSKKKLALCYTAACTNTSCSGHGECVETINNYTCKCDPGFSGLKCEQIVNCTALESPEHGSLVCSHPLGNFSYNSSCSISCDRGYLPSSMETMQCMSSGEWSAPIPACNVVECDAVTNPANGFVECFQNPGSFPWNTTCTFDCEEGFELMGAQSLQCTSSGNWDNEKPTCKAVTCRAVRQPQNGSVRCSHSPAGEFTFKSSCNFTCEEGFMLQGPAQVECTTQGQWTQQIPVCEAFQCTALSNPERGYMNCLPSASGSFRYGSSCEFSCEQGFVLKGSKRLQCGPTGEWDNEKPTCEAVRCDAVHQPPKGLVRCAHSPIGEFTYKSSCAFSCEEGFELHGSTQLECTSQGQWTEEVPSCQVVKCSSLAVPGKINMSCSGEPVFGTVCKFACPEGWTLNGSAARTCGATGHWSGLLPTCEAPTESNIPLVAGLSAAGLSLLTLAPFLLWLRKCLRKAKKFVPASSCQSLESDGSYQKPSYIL
human Peroxisome Proliferator-activated Receptor alpha (PPARa), PPARA (gene 5465), sequence (Q07869 whole entry, looked up, the tested form may be a part): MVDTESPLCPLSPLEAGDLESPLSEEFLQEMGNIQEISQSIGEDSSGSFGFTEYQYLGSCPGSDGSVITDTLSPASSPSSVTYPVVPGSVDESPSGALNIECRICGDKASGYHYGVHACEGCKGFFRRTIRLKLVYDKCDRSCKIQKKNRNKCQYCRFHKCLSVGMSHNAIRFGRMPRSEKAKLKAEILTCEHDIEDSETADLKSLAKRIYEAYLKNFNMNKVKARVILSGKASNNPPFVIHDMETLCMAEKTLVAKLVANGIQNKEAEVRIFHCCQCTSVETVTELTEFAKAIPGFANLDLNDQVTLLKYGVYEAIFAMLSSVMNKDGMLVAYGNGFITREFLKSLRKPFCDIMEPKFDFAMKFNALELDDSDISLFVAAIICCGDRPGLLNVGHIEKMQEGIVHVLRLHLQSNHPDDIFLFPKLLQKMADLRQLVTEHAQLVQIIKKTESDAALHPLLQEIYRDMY
human Thyroid Receptor alpha (THRa1), THRA (gene 7067), sequence (P10827 whole entry, looked up, the tested form may be a part): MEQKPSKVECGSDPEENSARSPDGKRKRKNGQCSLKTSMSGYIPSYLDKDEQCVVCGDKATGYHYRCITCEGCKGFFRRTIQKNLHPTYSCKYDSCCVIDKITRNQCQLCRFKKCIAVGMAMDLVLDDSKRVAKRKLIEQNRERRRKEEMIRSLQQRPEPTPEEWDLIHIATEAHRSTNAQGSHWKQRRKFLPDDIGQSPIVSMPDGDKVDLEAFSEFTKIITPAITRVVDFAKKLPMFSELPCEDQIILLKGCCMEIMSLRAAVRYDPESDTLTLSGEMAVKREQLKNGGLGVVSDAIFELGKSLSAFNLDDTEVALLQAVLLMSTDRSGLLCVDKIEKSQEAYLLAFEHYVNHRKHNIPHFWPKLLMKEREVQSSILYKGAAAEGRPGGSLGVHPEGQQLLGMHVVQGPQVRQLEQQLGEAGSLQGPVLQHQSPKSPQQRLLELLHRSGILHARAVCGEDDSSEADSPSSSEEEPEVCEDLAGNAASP
human RAR-related Orphan Receptor beta (RORb), RORB (gene 6096), sequence (Q92753 whole entry, looked up, the tested form may be a part): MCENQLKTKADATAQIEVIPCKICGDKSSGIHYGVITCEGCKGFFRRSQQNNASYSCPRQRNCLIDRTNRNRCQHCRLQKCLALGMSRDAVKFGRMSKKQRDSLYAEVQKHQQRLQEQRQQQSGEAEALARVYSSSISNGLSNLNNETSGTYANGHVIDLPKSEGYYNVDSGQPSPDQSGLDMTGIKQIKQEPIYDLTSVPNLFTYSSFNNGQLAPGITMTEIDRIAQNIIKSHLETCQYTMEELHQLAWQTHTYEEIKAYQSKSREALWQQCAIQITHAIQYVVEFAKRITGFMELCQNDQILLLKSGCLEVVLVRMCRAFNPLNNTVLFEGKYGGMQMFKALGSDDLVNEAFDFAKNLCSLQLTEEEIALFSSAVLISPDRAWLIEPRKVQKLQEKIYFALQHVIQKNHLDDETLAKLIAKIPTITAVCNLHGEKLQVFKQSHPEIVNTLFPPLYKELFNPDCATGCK
Peroxisome proliferator-activated receptor gamma (Homo sapiens), sequence (P37231 whole entry, looked up, the tested form may be a part): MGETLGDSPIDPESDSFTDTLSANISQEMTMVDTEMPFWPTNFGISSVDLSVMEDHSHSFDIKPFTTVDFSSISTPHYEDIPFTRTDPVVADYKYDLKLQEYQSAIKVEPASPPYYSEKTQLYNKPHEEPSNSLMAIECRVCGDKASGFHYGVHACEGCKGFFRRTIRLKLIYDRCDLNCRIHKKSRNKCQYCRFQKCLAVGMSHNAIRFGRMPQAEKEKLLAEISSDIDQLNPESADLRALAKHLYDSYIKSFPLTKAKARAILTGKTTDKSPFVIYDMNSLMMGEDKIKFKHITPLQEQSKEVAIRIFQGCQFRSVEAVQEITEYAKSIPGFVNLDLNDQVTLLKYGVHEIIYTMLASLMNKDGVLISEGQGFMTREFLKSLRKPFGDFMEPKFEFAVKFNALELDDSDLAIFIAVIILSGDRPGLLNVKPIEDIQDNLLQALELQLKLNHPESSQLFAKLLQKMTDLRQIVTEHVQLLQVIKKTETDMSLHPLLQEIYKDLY
human Retinoic Acid Receptor beta (RARb), RARB (gene 5915), sequence (P10826 whole entry, looked up): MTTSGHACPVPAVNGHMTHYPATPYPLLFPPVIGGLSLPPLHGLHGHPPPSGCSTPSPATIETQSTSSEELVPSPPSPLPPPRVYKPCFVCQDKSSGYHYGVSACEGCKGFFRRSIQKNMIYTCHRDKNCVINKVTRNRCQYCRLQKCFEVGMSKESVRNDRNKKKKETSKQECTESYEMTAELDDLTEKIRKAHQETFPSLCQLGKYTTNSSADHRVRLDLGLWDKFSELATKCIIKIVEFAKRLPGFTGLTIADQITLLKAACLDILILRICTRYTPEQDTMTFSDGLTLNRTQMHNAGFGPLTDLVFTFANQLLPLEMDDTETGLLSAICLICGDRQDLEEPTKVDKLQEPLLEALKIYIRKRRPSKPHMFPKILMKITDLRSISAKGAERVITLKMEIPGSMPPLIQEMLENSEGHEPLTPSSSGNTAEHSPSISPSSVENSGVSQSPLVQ
Nuclear receptor subfamily 1 group I member 2 (Homo sapiens), sequence (O75469 whole entry, looked up, the tested form may be a part): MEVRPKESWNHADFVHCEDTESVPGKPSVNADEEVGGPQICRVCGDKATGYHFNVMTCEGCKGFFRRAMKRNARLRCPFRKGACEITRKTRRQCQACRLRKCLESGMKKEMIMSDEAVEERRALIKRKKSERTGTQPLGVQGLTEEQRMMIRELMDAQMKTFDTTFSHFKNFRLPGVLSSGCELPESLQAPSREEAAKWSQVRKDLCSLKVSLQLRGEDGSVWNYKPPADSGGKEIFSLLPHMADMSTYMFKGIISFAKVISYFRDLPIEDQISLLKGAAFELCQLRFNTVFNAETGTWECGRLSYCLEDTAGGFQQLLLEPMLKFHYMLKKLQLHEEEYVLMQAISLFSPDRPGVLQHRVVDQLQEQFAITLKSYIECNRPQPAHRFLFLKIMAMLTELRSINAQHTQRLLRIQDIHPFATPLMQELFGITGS

COC(=O)CCC(F)(F)C(F)(F)C(F)(F)C(F)(F)F
not listed: [16] | [17] | [18] | [19] | [20]
inactive: all other assays above

CCCCCCOC(=O)c1ccccc1O
active: [1] 37.6 µM and 43.5 µM | [3] 38.6 µM and 47 µM | [5] 35.3 µM and 40.9 µM | [10] 38.5 µM and 46.9 µM | [12] 41.9 µM and 38 µM | [13] 33.5 µM and 34.3 µM | [14] 37.4 µM and 43.7 µM | [15] 41.7 µM and 44.8 µM
inactive: [16] | [17] | [6] | [18] | [19] | [11]

O=C(O)C=C(C(F)(F)F)C(F)(F)F
active: [5] 27 µM | [10] 15.3 µM and 5.95 µM | [14] 30 µM and 47.7 µM
inactive: [1] | [16] | [3] | [5] | [17] | [6] | [7] | [19] | [20] | [9] | [11] | [12] | [13] | [15]

O=C(O)C(F)(F)C(F)(F)C(F)(F)C(F)(F)C(F)(F)C(F)(F)C(F)(F)C(F)(F)C(F)(F)C(F)(F)C(F)(F)C(F)(F)C(F)(F)F
inactive: [1] | [2] | [3] | [4] | [17] | [6] | [7] | [18] | [19] | [8] | [9] | [10] | [11] | [12] | [13] | [14] | [15]
active: [1] 1.32 µM | [5] 1.29 µM and 252 nM

C=CC/C=C/C/C=C/C/C=C/C
not listed: [2] | [4] | [8] | [18] | [20]
inactive: all other assays above

O=C(O)C(F)(OC(F)(F)C(F)(OC(F)(F)C(F)(OC(F)(F)C(F)(F)C(F)(F)F)C(F)(F)F)C(F)(F)F)C(F)(F)F (centres undefined)
not listed: [8] | [9]
inactive: all other assays above

OCCCC(F)(F)C(F)(F)C(F)(F)F
not listed: [2] | [4] | [8] | [9] | [18] | [19]
inactive: all other assays above

C=CC(=O)OCC(F)(F)C(F)(F)C(F)(F)C(F)(F)C(F)(F)C(F)(F)C(F)(F)F
active: [5] 30 µM
not listed: [2] | [4] | [7] | [8] | [9] | [19] | [20]
inactive: all other assays above

C=CC(F)(F)C(F)(F)C(F)(F)C(F)(F)C(F)(F)C(F)(F)C(F)(F)C(F)(F)F
not listed: [4] | [6] | [8] | [9] | [19] | [20]
inactive: all other assays above

FC(F)(F)C(F)(F)C(F)(F)C(F)(F)C(F)(F)C(F)(F)C(F)(F)I
not listed: [6] | [7] | [8] | [9] | [18] | [20]
inactive: all other assays above

CCCCOCCOCCOC(=O)CCCCC(=O)OCCOCCOCCCC
active: [16] 37.7 µM
not listed: [2] | [4] | [18] | [20]
inactive: all other assays above

FC(F)(F)C(F)(F)C(F)(F)N(C(F)(F)C(F)(F)C(F)(F)F)C(F)(F)C(F)(F)C(F)(F)F
not listed: [6] | [8] | [16] | [18] | [19] | [20]
inactive: all other assays above

O=C(O)C(F)(F)C(F)(F)C(F)F
not listed: [2] | [7] | [8] | [18]
inactive: all other assays above
